# PubChem BioAssay (NCI)
# About 79,000 compounds went through this panel and 15% of them were active in at least one assay; those are over-represented in the sample as a whole. Values without a mark were called inactive. The source made the active and inactive calls. Rule as the data show it: active = growth inhibition above about 70%; inactive = the rest.
# Assays:
# [1] = NCI Yeast Anticancer Drug Screen. Data for the rad50 strain (AID 155);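 also: 0% = growth of vehicle-only cultures of the same strain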; conditions: S. cerevisiae rad50 strain growth inhibition, hits give high values
# In short: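 Compounds were tested on a yeast strain with an engineered DNA damage repair alteration; the reported value is growth inhibition normalised to vehicle treatment.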
# [2] = NCI Yeast Anticancer Drug Screen. Data for the mec2-1 strain (AID 157); conditions: S. cerevisiae mec2-1 strain, hits give high values
# In short: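 Yeast mec2-1 mutant treated with compound. Readout: growth inhibition vs vehicle controls.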
# [3] = NCI Yeast Anticancer Drug Screen. Data for the sgs1 mgt1 strain (AID 161);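 also: 0% = growth of cultures given vehicle only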; conditions: S. cerevisiae sgs1 mgt1 strain, hits give high values
# In short: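 Genetically altered yeast, compound exposure, growth inhibition relative to vehicle.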
# [4] = NCI Yeast Anticancer Drug Screen. Data for the cln2 rad14 strain (AID 165);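 also: 0% = growth equal to vehicle treated cultures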; conditions: S. cerevisiae cln2 rad14 strain, hits give high values
# In short: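 cln2 rad14 yeast strain; compound exposure; growth inhibition read vs vehicle controls.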
# [5] = NCI Yeast Anticancer Drug Screen. Data for the bub3 strain (AID 167); conditions: S. cerevisiae bub3 mutant strain, hits give high values
# In short: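 Growth of a checkpoint-deficient yeast mutant is measured after compound exposure. Values represent inhibition relative to vehicle.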
# [6] = NCI Yeast Anticancer Drug Screen. Data for the mlh1 rad18 strain (AID 175); conditions: S. cerevisiae mlh1 rad18 strain growth inhibition, hits give high values
# In short: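 Yeast w/ defined DNA-repair lesions; compound exposure; growth vs vehicle controls → % inhibition.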
# [7] = at 5.0 µM (retest, dose inferred, filed as 0.5)
# [8] = at 50.0 µM (retest, dose inferred, filed as 5.0)
Structure (SMILES),"growth inhibition [1, 7]","growth inhibition [1, 8]",growth inhibition ([1]; at 50.0 µM),"growth inhibition [2, 7]","growth inhibition [2, 8]",growth inhibition ([2]; at 50.0 µM),"growth inhibition [3, 7]","growth inhibition [3, 8]",growth inhibition ([3]; at 50.0 µM),"growth inhibition [4, 7]","growth inhibition [4, 8]",growth inhibition ([4]; at 50.0 µM),"growth inhibition [5, 7]","growth inhibition [5, 8]",growth inhibition ([5]; at 50.0 µM),"growth inhibition [6, 7]","growth inhibition [6, 8]",growth inhibition ([6]; at 50.0 µM)
CCCC(C)C/C(C)=C\C(C)(C)C1CC(=O)N(CC)C1=O (stereo not given),-3%,90% (active),20.3%,-1%,89% (active),80.7% (active),-3%,54%,72.7% (active),4%,92% (active),83.8% (active),4%,95% (active),70.9% (active),-3%,98% (active),60.9%
CC(C)(C)C(=O)CC(=O)C(F)(F)C(F)(F)C(F)(F)F.CC(C)(C)C(=O)CC(=O)C(F)(F)C(F)(F)C(F)(F)F.CC(C)(C)C(=O)CC(=O)C(F)(F)C(F)(F)C(F)(F)F.[Gd],-7%,79% (active),89.3% (active),-9%,85% (active),91.4% (active),3%,82% (active),90.7% (active),9%,87% (active),82.7% (active),-17%,96% (active),89.2% (active),-7%,93% (active),88.8% (active)
CCOC(=O)c1cnc2cc3cccccc3n2c1=O,4%,62%,71.7% (active),-1%,41%,42.5%,13%,65%,76.5% (active),-2%,44%,54.9%,-2%,67%,31.6%,-1%,86% (active),93.3% (active)
CC(NNC(=S)N1CC2CCC(CC2)C1)c1nccc2ccccc12 (stereo not given),98% (active),96% (active),98.7% (active),98% (active),96% (active),99% (active),98% (active),96% (active),99% (active),97% (active),95% (active),98.3% (active),97% (active),94% (active),99% (active),98% (active),96% (active),99.1% (active)
CN(C)CCCSc1c2ccccc2nc2cc(NCC(=O)Nc3ccccc3-c3ccccc3NC(=O)CNc3ccc4c(SCCCN(C)C)c5ccccc5nc4c3)ccc12,53%,98% (active),90.6% (active),38%,99% (active),92.5% (active),32%,98% (active),93.3% (active),30%,63%,78.3% (active),39%,98% (active),91.5% (active),41%,98% (active),90.7% (active)
CN(C)C=NCCNc1ccc([N+](=O)[O-])cn1,-154%,-166%,4.4%,-49%,-57%,4.2%,-62%,-66%,-6.6%,-46%,-59%,24.5%,-70%,-77%,19.8%,-139%,-120%,3.6%
COc1cc2c(cc1OC)C(N(C)C)C(c1ccccc1)=C2Cl (stereo not given),0%,96% (active),91.2% (active),-28%,99% (active),93.5% (active),1%,96% (active),92.2% (active),14%,98% (active),91.5% (active),25%,98% (active),90.8% (active),7%,99% (active),90.4% (active)
Cc1ccccc1N=Nc1c(C)nn(C(N)=S)c1-c1ccccc1,6%,85% (active),95.2% (active),-15%,96% (active),57.1%,-5%,96% (active),94.8% (active),-6%,87% (active),-4.5%,-3%,97% (active),34.5%,12%,97% (active),96.3% (active)
CSc1cc2c(cc1N)Cc1cc(F)ccc1-2,4%,73% (active),98.3% (active),-1%,78% (active),98.2% (active),0%,85% (active),98.5% (active),-10%,93% (active),97.2% (active),-3%,84% (active),98% (active),-2%,82% (active),98.5% (active)
COc1ccc2cc(Br)ccc2c1,4%,-25%,10.3%,6%,-2%,5.1%,2%,1%,9.85%,8%,-2%,-10.4%,32%,6%,-0.55%,4%,-2%,17.2%
